Several values for one entry are separate records, joined by “and”; a condition that tells them apart may be missing. Identical values can stand only once. Records with an inconclusive call do not appear. Where a structure was tested more than once in an assay, its records may differ in their call. Activity calls are given as the source filed them. Rule for the calls, unless noted: active = hit-call score of the fitted dose curve at least 0.9, where 1 is the maximum; inactive = score below 0.9.
How the values were obtained:
[1] = read-out: Monocyte Chemoattractant Protein-1 (MCP1), CCL2 (gene 6347); assay: BSK_hDFCGF_MCP1: BioMAP Diversity Plus: hDFCGF Assay for Monocyte Chemoattractant Protein-1 (MCP1) Biomarker Activity (AID 2284285); details: primary human foreskin fibroblasts
Method in brief: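 MCP-1 ELISA readout was taken 24 hours after dosing primary human dermal fibroblasts in the hDFCGF system, with DMSO as baseline. Parallel sulforhodamine B staining of total protein tracked overt cytotoxicity.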

[2] = read-out: Vascular cell adhesion molecule 1 (VCAM1), VCAM1 (gene 7412); assay: BSK_IMphg_VCAM1: BioMAP Diversity Plus: IMphg Assay for Vascular cell adhesion molecule 1 (VCAM1) Biomarker Activity (AID 2284286); details: primary human endothelial cells with macrophages
Method in brief: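 ELISA read-out of VCAM-1 on venular endothelial cell/macrophage co-cultures at 24 h post-treatment, with DMSO as baseline and positive-direction fitting. Parallel sulforhodamine B total-protein staining (560 nm) served as the overt cytotoxicity measure.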

[3] = read-out: Intercellular Adhesion Molecule 1 (ICAM1), ICAM1 (gene 3383); assay: BSK_hDFCGF_ICAM1: BioMAP Diversity Plus: hDFCGF Assay for Intercellular Adhesion Molecule 1 (ICAM1) Biomarker Activity (AID 2284287); details: primary human foreskin fibroblasts
Method in brief: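 ICAM-1 ELISA readout 24 h after dosing, DMSO as baseline, in human dermal foreskin fibroblast cultures. Cytotoxicity checked in parallel wells by SRB staining (0.1% SRB, 10% TCA fixation, 560 nm).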

CD40, CD40 (gene 958) = assay: BSK_IMphg_CD40: BioMAP Diversity Plus: IMphg Assay for CD40 Biomarker Activity (AID 2284288); details: primary human endothelial cells with macrophages
Method in brief: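 ELISA read-out of cell-surface CD40 at 24 h in human venular endothelial cell/macrophage co-cultures. Activity fitted in the positive direction against DMSO; parallel SRB staining (560 nm) gauges overt cytotoxicity.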

[4] = read-out: Interleukin-1 alpha (IL1a), IL1A (gene 3552); assay: BSK_IMphg_IL1a: BioMAP Diversity Plus: IMphg Assay for Interleukin-1 alpha (IL1a) Biomarker Activity (AID 2284290); details: primary human endothelial cells with macrophages
Method in brief: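 IL-1α is quantified by ELISA at 24 h in the endothelial/macrophage IMphg co-culture, with gain of signal fitted relative to DMSO. Parallel SRB total-protein staining flags overt toxicity.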

[5] = read-out: E-selectin (Homo sapiens) (UniProt P16581); assay: BSK_IMphg_ESelectin: BioMAP Diversity Plus: IMphg Assay for Eselectin Biomarker Activity (AID 2284291); details: primary human endothelial cells with macrophages
Method in brief: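 Analysed against DMSO baseline in the positive fitting direction, this endpoint is an ELISA read of E-selectin. It comes from human venular endothelial cells co-cultured with macrophages, sampled 24 h post-dose.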

[6] = read-out: Macrophage colony-stimulating factor (MCSF), CSF1 (gene 1435); assay: BSK_IMphg_MCSF: BioMAP Diversity Plus: IMphg Assay for Macrophage colony-stimulating factor (MCSF) Biomarker Activity (AID 2284293); details: primary human endothelial cells with macrophages
Method in brief: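 M-CSF was measured by ELISA in human venular endothelial cell/macrophage co-cultures dosed for 24 hours. Sulforhodamine B staining of parallel cultures assessed cytotoxicity; data fitted against DMSO baseline.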

[7] = read-out: Interleukin-10 (IL10), IL10 (gene 3586); assay: BSK_IMphg_IL10: BioMAP Diversity Plus: IMphg Assay for Interleukin-10 (IL10) Biomarker Activity (AID 2284294); details: primary human endothelial cells with macrophages
Method in brief: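 IL-10 read by ELISA after 24 h chemical exposure of primary human venular endothelial cell/macrophage cocultures, with DMSO as baseline. Parallel SRB staining (560 nm) gauged overt cytotoxicity.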

[8] = BSK_IMphg_SRB.Mphg: Macrophage Viability Assessment in the BioMAP Diversity Plus: IMphg Assay (AID 2284295); details: primary human endothelial cells with macrophages
Method in brief: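 Cytotoxicity read-out: parallel cultures fixed with 10% TCA, stained with 0.1% sulforhodamine B, read at 560 nm. System combines venular endothelium and macrophages; sampled 24 h post-dosing, fitted positively relative to DMSO control.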

[9] = read-out: Thrombomodulin, THBD (gene 7056); assay: BSK_LPS_Thrombomodulin: BioMAP Diversity Plus: LPS Assay for Thrombomodulin Biomarker Activity (AID 2284296); details: primary human HUVEC with PBMC
Method in brief: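 Thrombomodulin on the surface of LPS-activated endothelial/PBMC co-cultures was quantified by ELISA at 24 hours post-dosing, with DMSO as baseline. Parallel SRB total-protein staining flagged overt cytotoxicity.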

CD69, CD69 (gene 969) = assay: BSK_LPS_CD69: BioMAP Diversity Plus: LPS Assay for CD69 Biomarker Activity (AID 2284303); details: primary human HUVEC with PBMC
Method in brief: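 CD69 surface levels were read by ELISA after 24 h chemical treatment of an LPS-stimulated HUVEC plus PBMC co-culture; positive-direction fit against DMSO vehicle.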

[10] = IUF_NPC2c_oligodendrocyte_migration_120hr: Leibniz Research Institute for Environmental Medicine (IUF) 120-hour Neural Progenitor Cell Migration Assay for Oligodendrocyte Migration (NPC2c) (AID 2284297);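 note: O4-positive oligodendrocyte migration distance divided by radial glia migration distance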
Method in brief: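 Primary hNPC spheres migrating on extracellular matrix, exposed five days to a 7-point dilution series with solvent control. Oligodendrocyte migration was scored by high-content imaging of O4 immunostaining and expressed relative to radial glia distance.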

[11] = IUF_NPC2a_radial_glia_migration_120hr: Leibniz Research Institute for Environmental Medicine (IUF) 120-hour Neural Progenitor Cell Migration Assay for Radial Glia Migration (NPC2a) (AID 2284298)
Method in brief: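 In this multiplexed test, fetal hNPC spheres migrate radially on poly-D-lysine/laminin in N2 medium (37C, 5% CO2, pH 7.2-7.6) under continuous compound exposure over five days. Migration is scored at 120 h from automated Hoechst nuclear imaging.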

[12] = IUF_NPC2a_radial_glia_migration_72hr: Leibniz Research Institute for Environmental Medicine (IUF) 72-hour Neural Progenitor Cell Migration Assay for Radial Glia Migration (NPC2a) (AID 2284299)
Method in brief: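 Spheres of human primary neural progenitors migrate on poly-D-lysine/laminin under compound exposure at 37C, 5% CO2. The 72 h radial glia migration distance comes from brightfield images, measured manually.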

[13] = IUF_NPC2b_neuronal_migration_120hr: Leibniz Research Institute for Environmental Medicine (IUF) 120-hour Neural Progenitor Cell Migration Assay for Neuron Migration (NPC2b) (AID 2284300)
Method in brief: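 Neurons identified by TUBB3 immunostaining and Hoechst nuclei; migration distance measured automatically on fixed wells at 120 h, normalized to glia migration. Exposure spanned five days of differentiation in N2 medium, seven test concentrations.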

[14] = IUF_NPC3_neuronal_differentiation_120hr: Leibniz Research Institute for Environmental Medicine (IUF) 120-hour Neuronal Differentiation Assay (NPC3) (AID 2284301)
Method in brief: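 Value is percent TUBB3-positive neurons among Hoechst-stained nuclei in the migration area, scored by trained CNN after 120 h differentiation. Primary hNPC spheres on poly-D-lysine/laminin, N2 medium, continuous dosing from day 0, half-refeed day 3; DMSO reference.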

[15] = IUF_NPC4_neurite_length_120hr: Leibniz Research Institute for Environmental Medicine (IUF) 120-hour Neuronal Morphology Assay for Neurite Length (NPC4) (AID 2284302)
Method in brief: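 Neurite length, the mean in um across TUBB3-stained neurons, is derived by skeletonization of high-content images after 120 h differentiation. Compound exposure, 7 concentrations plus solvent control, ran from plating of hNPC spheres on poly-D-lysine/laminin, with medium half-replaced on day 3.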

[16] = IUF_NPC5_oligodendrocyte_differentiation_120hr: Leibniz Research Institute for Environmental Medicine (IUF) 120-hour Oligodendrocyte Differentiation Assay (NPC5) (AID 2284304; active = hit-call score of the fitted dose curve at least 0.9, where 1 is the maximum;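 note: primary human fetal neural progenitor spheres plated to migrate and differentiate; share of O4-positive cells among Hoechst nuclei found by CNN image analysis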)
Method in brief: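 Human primary NPC neurospheres migrating and differentiating on laminin for 120 h under continuous compound exposure (serial dilution, solvent control). Endpoint: percent O4+ oligodendrocytes among Hoechst nuclei, detected by CNN image analysis, with DMSO as negative control.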

[17] = IUF_NPC4_neurite_area_120hr: Leibniz Research Institute for Environmental Medicine (IUF) 120-hour Neuronal Morphology Assay for Neurite Area (NPC4) (AID 2284305; active = hit-call score of the fitted dose curve at least 0.9, where 1 is the maximum)
Method in brief: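 Neurite area (pixels, nuclei excluded) of TUBB3-positive neurons from hNPC spheres differentiating 5 days under continuous exposure at 37 C, 5% CO2. High-content imaging; loss of signal versus DMSO control across 7 concentrations.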

[18] = IUF_NPC2-5_cytotoxicity_72hr: Cytotoxicity Assessment at 72 hours in the Leibniz Research Institute for Environmental Medicine (IUF) Neural Progenitor Cell Migration and Differentiation Assay for Cytotoxicity (NPC2-5) (AID 2284306; active = hit-call score of the fitted dose curve at least 0.9, where 1 is the maximum;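 note: LDH release into supernatant measured by resorufin fluorescence marking membrane damage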)
Method in brief: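 Membrane-integrity cytotoxicity at 72 h, read as LDH-driven resorufin fluorescence in supernatant. hNPC spheres from fetal cortex differentiate on coated plates in N2 medium, 37C, 5% CO2; seven serial compound concentrations plus solvent control (DMSO ≤0.1%).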

Measured: AC50

Sequence of E-selectin (Homo sapiens) (P16581 whole entry, looked up): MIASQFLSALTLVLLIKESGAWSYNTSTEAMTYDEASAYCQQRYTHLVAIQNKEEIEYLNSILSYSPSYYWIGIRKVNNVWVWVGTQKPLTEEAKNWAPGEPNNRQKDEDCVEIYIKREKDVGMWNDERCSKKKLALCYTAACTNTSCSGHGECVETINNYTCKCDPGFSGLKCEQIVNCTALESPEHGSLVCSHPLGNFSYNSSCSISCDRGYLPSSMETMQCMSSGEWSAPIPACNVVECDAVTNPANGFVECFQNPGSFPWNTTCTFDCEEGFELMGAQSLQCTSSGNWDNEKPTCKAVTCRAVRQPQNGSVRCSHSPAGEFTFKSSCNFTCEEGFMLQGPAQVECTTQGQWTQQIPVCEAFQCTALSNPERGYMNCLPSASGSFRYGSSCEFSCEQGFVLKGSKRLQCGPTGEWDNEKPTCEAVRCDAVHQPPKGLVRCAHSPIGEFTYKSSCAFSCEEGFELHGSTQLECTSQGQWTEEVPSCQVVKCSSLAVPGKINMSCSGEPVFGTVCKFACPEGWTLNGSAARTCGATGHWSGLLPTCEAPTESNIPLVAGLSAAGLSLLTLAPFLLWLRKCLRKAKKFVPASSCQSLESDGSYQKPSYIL

CN(Cc1cnc2nc(N)nc(N)c2n1)c1ccc(C(=O)N[C@@H](CCC(=O)O)C(=O)O)cc1
inactive: [1] | [2] | [3] | CD40, CD40 (gene 958) | [4] | [5] | [6] | [7] | [8] | [9] | CD69, CD69 (gene 969)
active: [1] 607 nM | [8] 3.26 µM

CC(=O)Nc1ccc(O)cc1
inactive: [10] | [11] | [12] | [13] | [14] | [15] | [16] | [17] | [18]

Oc1ccc(Cc2ccccc2O)cc1
inactive: [1] | [3] | [9] | CD69, CD69 (gene 969)

O=C(CC(=O)C(F)(F)C(F)(F)C(F)(F)F)c1cccs1
inactive: [1] | [3] | CD40, CD40 (gene 958) | [4] | [6] | CD69, CD69 (gene 969)
active: [2] 50.5 µM and 43.4 µM | [4] 47.6 µM | [5] 40.3 µM and 42 µM | [7] 22 µM and 29.2 µM | [8] 43.1 µM and 42.7 µM | [9] 55.5 µM and 54.2 µM

O=S(=O)(O)C(F)(F)C(F)(F)C(F)(F)C(F)(F)C(F)(F)C(F)(F)C(F)(F)C(F)(F)C(F)(F)C(F)(F)F
active: [1] 10300 nM | CD40, CD40 (gene 958) 10.6 µM and 6.06 µM | [7] 13.3 µM | [8] 0.668 µM | CD69, CD69 (gene 969) 14.6 µM and 3.91 µM
inactive: [1] | [2] | [3] | [4] | [5] | [6] | [7] | [8] | [9]

O=C(CCCN1CCC(O)(c2ccc(Cl)cc2)CC1)c1ccc(F)cc1
inactive: [10] | [12] | [13] | [14] | [15] | [17] | [18]
active: [11] 15.9 µM | [16] 3.35 µM

CCCCCCCCCCCC
inactive: [9] | CD69, CD69 (gene 969)
active: [1] 11.1 µM and 7.93 µM | [3] 11.7 µM and 10.3 µM | [9] 35.4 µM | CD69, CD69 (gene 969) 30.1 µM

CN(CCO)S(=O)(=O)C(F)(F)C(F)(F)C(F)(F)C(F)(F)C(F)(F)C(F)(F)C(F)(F)C(F)(F)F
active: [1] 74.2 nM
inactive: [1] | [2] | [3] | CD40, CD40 (gene 958) | [4] | [5] | [6] | [7] | [8] | [9] | CD69, CD69 (gene 969)

Oc1c(Cl)cc(Cl)cc1Sc1cc(Cl)cc(Cl)c1O
active: [1] 2.54 µM and 3.14 µM | [3] 2.56 µM and 2.73 µM | CD69, CD69 (gene 969) 24.3 µM and 27.4 µM
inactive: [9]

OCC(F)(F)C(F)(F)C(F)(F)C(F)(F)C(F)(F)C(F)(F)C(F)(F)C(F)(F)C(F)(F)C(F)(F)C(F)(F)F
inactive: [1] | [2] | [3] | [4] | [6] | [7] | [9] | CD69, CD69 (gene 969)
active: CD40, CD40 (gene 958) 1.35 µM | [5] 155 nM and 396 nM | [7] 0.835 µM | [8] 550 nM and 521 nM

Reference: PubChem BioAssay (EPA / NIEHS)
